These results are taken from PubChem BioAssay AID1347431 (National Center for Advancing Translational Sciences (NCATS), 2020).

Structures are written as SMILES. Among all 1,200 compounds or so, fewer than 10 were called active. Calls follow the shape of the dose curve; as a rule, active = well fitted curve in the direction sought with a large enough effect; inconclusive = small, poorly fitted or top-dose-only effect, or another doubt; inactive = no such curve, though single readings can be large or run the other way. The list is a sample of the results.

The nature of the test: Confirmatory qHTS assay for inhibitors of Activation Induced Cytidine Deaminase (AID): UDG signals. The following applies: UDG coupled enzyme activity counter-screen; series mostly up to 115 µM. An excerpt:
Assay Provider (PI) Patricia Gearhart Ph.D.
National Institute on Aging
National Institute of Health (NIH), Bethesda, MD
Assay Provider (PI) Rahul Kohli Ph.D.
Perelman School of Medicine
University of Pennsylvania, Philadelphia, PA
Activation-Induced Deaminase (AID) is a cytosine deaminase which converts cytosine into uracil within stretches of ssDNA. The presence of uracil in DNA initiates a cascade of mutagenic DNA repair to introduce point mutations and DNA double strand breaks. Specific targeting of AID to the immunoglobulin heavy chain loci (Igh) promotes mutagenesis in the antibody variable region for somatic hypermutation (SHM) or switch regions leading to class switch recombination (CSR). However, AID also plays a role in accumulating unnecessary mutations across the genome. Mis-targeting of AID results in the initiation of tumor development and leads to greater drug resistance among cancer cells when continually expressed. To identify an AID inhibitor, a small molecule library will be screened in collaboration with NCATS core facility at NIH. To confirm biological function, inhibitors will be examined in an in vitro murine B-cell activation assay and subsequent secondary validation screens. Top molecules will be further screened to identify inhibitory efficacy against a wild type primary splenocytes assay. Using these approaches, we hope to identify a small molecule with great efficacy and low toxicity for use as a molecular probe to further characterize AID's intricacies, or even as a therapeutic.
A FRET based analysis of cytosine deamination, was developed to identify potential inhibitors of AID catalytic activity. This screen has two signal output, Read 1 evaluates the AID inhibition response. The second readout (Read 2) evaluates UDG response and is uses as a counterscreen to exclude false positive inhibitors. Inhibition in AID and inactivity in the UDG signal is the desired outcome for this assay.
SEQUENCE No. (e.g., 1, 2, 3, etc.); […] (e.g., Cells, Incubation, Reagent, etc.); VALUE; DESCRIPTION
1a; Reagent; 3 uL; [4/3x] 1 uM AID/2.67 U/mL UDG
1b; Reagent; 3 uL; 2 U/mL UDG
1c; Reagent; 3 uL; 1 uM AID
2a; Compound; 46 nL; Follow-up plates (0.64 uM - 10 mM)
2b; Control; 46 nL; ATA ([…] - 10 mM)
3; Time; 10 min; incubation at room temperature
5; Time; 4 hr; incubation at room temperature
6; Reagent; 4 uL; [2x] 250 mM NaOH
7; Time; 15 sec; centrifuge at 1000 rpm
8; Time; 30 min; incubation at room temperature
9a; Detection; fluorescence (Read 1: AID); EnVision (PerkinElmer) plate reader, 540 excitation and 590 emission filters
9b; Detection; fluorescence (Read 2: UDG); EnVision (PerkinElmer) plate reader, 560 excitation and 665 emission filters
NOTES (numbers refer to sequence above)
1a; Reagents were dispensed in a medium-binding black solid-bottom Greiner plates (789176F) using a BioRptr liquid dispenser. Dispense 3 uL of [4/3x] 1 uM AID (provided by Kohli lab) and [4/3x] 2 U/mL UDG (NEB M0280L) into columns 1, 2, 5 to 48.
1b; Dispense 3 uL of [4/3x] 2 U/mL UDG into column 3.
1c; Dispense 3 uL of [4/3x] 1 uM AID into column 4.
2a; Compound (7-points [uM]: 0.64; 3.2; 16; 80; 400; 2,000; 10,000; […]) double pin-transferred (Dip Factor = 2) using the Kalypsys (Wako USA) pintool equipped with a 1536 pinhead for a final concentration range of 7.32 nM - 114 uM.
2b; 10 mM Aurintricarboxylic Acid (Sigma A1895) (ATA, 8-point, n = 2, 1:2.5 dilution in column 2) double pin-transferred (Dip Factor = 2) using the Kalypsys (Wako USA) pintool equipped with a 1536 pinhead for a [final] range of 186 nM - 114 uM.
3; Room temperature incubation.
4; Dispense 1 uL of substrate mixture from the Kohli lab [4x] […] DJC20 and [4x] 250 nM DJC23 into columns 1 to 48 .
5; Room temperature incubation.
6; Dispense 4 uL of substrate mixture [2x] 250 mM NaOH into columns 1 to 48.
7; Centrifugation step to remove bubbles.
8; Room temperature incubation
9a; Fluorescence signal (column label AID) was read using the EnVision plate reader. […]
Regarding `CCN1CCN(c2cc(C)c3cc(NC(=O)/C=C/c4cccc(Cl)c4)ccc3n2)CC1`, the result was inactive. Take `CCOc1ccc(Nc2sc(C(=O)c3ccc(F)cc3)c(N)c2S(=O)(=O)c2ccc(C)cc2)cc1`: the outcome was inactive. In the case of `CCc1ccccc1N(C)C(=O)c1sc2nc3n(c(=O)c2c1C)CCCCC3`, the compound was classed as inactive. With `COc1ccc(CNC(=O)c2cnn3c(C)c(Cc4c(F)cccc4Cl)c(C)nc23)cc1`, the compound was classed as inactive. Take `COc1ccc(C(=O)c2cn(Cc3ccccc3F)c3ccc(F)cc3c2=O)cc1`: the result was inactive. Regarding `CCCCCCSc1nc(N)c2c3c(sc2n1)CCCC3C` (stereo not given), the outcome was inactive.

Regarding `Cc1nc2c(C(=O)NCCc3ccc(Cl)cc3)cnn2c(C)c1Cc1ccc(F)cc1`, the compound was called inactive. `Cc1cccc(N2C(=O)N(CC(=O)C(C)(C)C)c3ccccc3S2(=O)=O)c1C`: the compound was called inactive. Regarding `COc1ccccc1OCCn1c(C(C)Oc2ccccc2)nc2ccccc21` (stereo not given), the call was inactive. For `CCOc1ccccc1NC(=O)CN1C(=O)CC(c2ccc(OC)c(OC)c2)Sc2ccccc21` (stereo not given), the outcome was inactive. Regarding `CCC(C(=O)N1CCN(c2cc(C)ccc2C)CC1)n1nc(C)n2c(cc3occc32)c1=O` (stereo not given), the call was inactive. On to `COc1ccc(-n2c(Cc3ccccc3)nnc2SCc2nc(-c3ccccc3C)no2)cc1`, for which the result was inactive.

Regarding `COc1ccc(N2C(=O)CSC23C(=O)N(Cc2cccc(C(F)(F)F)c2)c2ccccc23)cc1` (stereo not given), the compound was classed as inactive. `Cc1nc2cc(-c3ccccc3)nn2c(C)c1CCC(=O)N1CCN(c2ccc(F)cc2)CC1`: the compound was called inactive. For `COc1ccc(C)cc1N(C)C(=O)c1sc2nc3n(c(=O)c2c1C)CCCCC3`, the call was inactive. With `Cc1oc(-c2ccccc2Cl)nc1CS(=O)CC(=O)N1CCN(c2cccc(C(F)(F)F)c2)CC1` (stereo not given) the entry was “inactive”.

Turning to `Cc1ccc2onc(CC(=O)N3CCN(c4cc(Cl)ccc4C)CC3)c2c1`, the compound was classed as inactive. `CCn1cc(C(=O)NCCc2ccc(OC)c(OC)c2)c(=O)c2cc(S(=O)(=O)N(C)C3CCCCC3)ccc21`: the compound was called inactive. With `CC(C)c1ccc(NC(=O)c2ccc3c(O)c(S(=O)(=O)c4ccccc4)c(=O)[nH]c3c2)cc1`, the call was inactive.

In the case of `CCn1cc(S(=O)(=O)c2ccc(C)cc2C)c(=O)c2cc(F)c(N3CCCC3)cc21`, the compound was classed as inactive. Turning to `Cc1cccc(CNC(=O)c2oc3c(c2C)-c2nn(Cc4ccccc4Cl)cc2CC3)c1`, the outcome was inactive.

As for `COc1ccc(N2CCN(C(=O)c3cc4c(-c5ccccc5F)nn(C)c4s3)CC2)cc1`, the outcome was inactive. For the compound `CCc1cccc(-n2c(C)nc3c(cnn3-c3ccc(Cl)cc3)c2=O)c1`, the call was inactive. On to `CCOc1ccc(-c2nc(CSCC(=O)N3CCN(c4cccc(C(F)(F)F)c4)CC3)c(C)o2)cc1`, for which the compound was called inactive. Turning to `Cc1ccc(-n2ncc(C(=O)NCCc3ccccc3)c2C2CCN(C(=O)OC(C)(C)C)CC2)c(C)c1`, the call was inactive.

With `CCn1cc(C(=O)NCCc2ccc(OC)c(OC)c2)c(=O)c2cc(S(=O)(=O)N3CCC(C)CC3)ccc21`, the outcome was inactive. Take `COc1cc2nc(NC(=O)c3ccc(S(=O)(=O)N4CCc5ccccc54)cc3)sc2cc1OC`: the result was inactive. As for `Cc1ccc2oc(C(=O)NCC(c3ccc(Cl)cc3)N3CCOCC3)c(C)c2c1` (stereo not given), the compound was classed as inactive. With `N=c1n(CCN2CCCCC2)c2ccccc2n1CC(O)COc1ccc(Cl)cc1Cl` (stereo not given) the entry was “inactive”.

As to `CCCCN(CC)CCNC(=O)c1cc2c(=O)oc3ccc(C)cc3c2s1`, the compound was called inactive. For the compound `O=C(Nc1ccc(F)cc1F)c1ccc2c(O)c(S(=O)(=O)c3ccc(Cl)cc3)c(=O)[nH]c2c1`, the call was inactive. As for `CCC(C(=O)Nc1cc(Cl)ccc1OC)n1nc(-c2ccccc2)ccc1=O` (stereo not given), the call was inactive. With `CCCNC(=O)c1cnn2c(C)c(Cc3c(C)cc(C)cc3C)c(C)nc12` the entry was “inactive”.

Regarding `CCc1ccc(NC(=O)CSc2nccn2-c2cccc(C)c2C)cc1`, the call was inactive.

For `Cc1c(Cl)cccc1-n1ncc(C(=O)NCc2cccs2)c1C1CCN(C(=O)OC(C)(C)C)CC1`, the outcome was inactive. On to `Cc1nc2ccccc2n1CCc1nc2c3ccccc3nc(SCC(=O)Nc3ccc(C(C)C)cc3)n2n1`, for which the compound was classed as inactive. As for `COc1ccc(NC(=O)c2c(NC(=O)c3ccc(Br)cc3)sc3c2CCCC3)cc1`, the compound was called inactive. The entry for `Cc1ccccc1Cc1c(C)nc2nc(SCC(=O)NCCc3ccc(Cl)cc3)nn2c1C` is “inactive”; for `COCCCNC(=O)c1oc2c(c1C)-c1nn(Cc3cccc(Cl)c3)cc1CC2` it is “inactive”; for `Cc1cccc(-n2c3nc(=O)[nH]c(=O)c-3cc3ccc(Cl)cc32)c1C` it is “inactive”.

Take `Cc1cc(N)c(-n2cc3c(c2-c2ccc(Br)cc2)c(=O)n(C)c(=O)n3C)cc1C`: the outcome was inactive. In the case of `Cc1cccc(Cn2nnc3c(=O)[nH]c(C4CCCN(C(=O)c5ccc(C(C)(C)C)cc5)C4)nc32)c1` (stereo not given), the compound was classed as inactive. Consider `COc1ccc(CCN2CCC(CNC(=O)c3cnn(-c4cccc(Cl)c4)c3C3CCN(C(=O)OC(C)(C)C)CC3)CC2)cc1`, for which the call was inactive. In the case of `COc1cc(NC(=O)CCc2c(C)nc3c4c(C)cc(C)nc4nn3c2C)cc(OC)c1`, the compound was classed as inactive.

Consider `CCOC(=O)c1ccc(-c2ccc(/C=C(\C#N)c3nc4ccc(C)cc4[nH]3)o2)cc1`, for which the outcome was inactive.
